Drawing on PubChem BioAssay AID720706 (Broad Institute, 2013), this text covers GFP signal change (wild-type ribosome), OD600 change and RFP signal change for 32 compounds.

Molecules are shown by their SMILES. The whole screen tested about 350,000 compounds, of which about 5,500 (1.6%) were called active.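 The calls were made as follows: active = significant combined selectivity score with lowered wild-type GFP, culture density cut under 30%, mutant RFP and density less affected; inactive = any of these conditions unmet.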 Many of the other results were omitted from the sample, so actives are more common in it than they were.

The experiment in a line: reduced GFP signal of wild-type E. coli, primary screen, bacterial rRNA inhibitor project, GFP/RFP fluorescence, OD600, single point (AID 720706). The settings on record: E. coli WT GFP vs humanized-ribosome RFP mutants, 24 h; GFP signal change (wild-type ribosome): stronger effect = lower value, DMSO median 0, no signal -100; OD600 change: measured here: OD600 growth, DMSO median 0, no signal -100; RFP signal change: measured here: RFP humanized mutant strains, DMSO median 0, no signal -100, concentration not given here.
Turning to `Cc1nc2ccc(NC(=O)c3cccc(S(=O)(=O)N4CCOCC4)c3)cc2s1`, the GFP signal change (wild-type ribosome) was -8.91% (inactive), the OD600 change was -4.27% and the RFP signal change was determined as -0.693%.

For the compound `CN1[C@@H]2c3ccc(-c4ccc(F)cc4)c(=O)n3C[C@H]1[C@H](CO)[C@H]2C(=O)NC1CCC1`, the GFP signal change (wild-type ribosome) is 0.894% (inactive), the OD600 change amounted to -1.58% and the RFP signal change was -1.53%.

Regarding `CC(C)NC(=O)Nc1ccc2c(c1)C(=O)N([C@@H](C)CO)C[C@@H](C)[C@H](CN(C)Cc1ccc(Cl)c(Cl)c1)O2`, the GFP signal change (wild-type ribosome) was -11.4% (inactive), the OD600 change was -58.1% and the RFP signal change was determined as 26%.

Take `Cc1ccc(NC(=O)c2sc3nc(N)c(C#N)cc3c2N)cc1`: the GFP signal change (wild-type ribosome) is 1.14% (inactive), the OD600 change turned out to be 1.53% and the RFP signal change turned out to be 1.97%.

In the case of `COc1ccccc1NC(=O)N1C[C@@H](O)COC[C@H]2O[C@@H](CC(=O)NCc3ccccc3)CC[C@@H]21`, the GFP signal change (wild-type ribosome) is -2.42% (inactive), the OD600 change was -2.65% and the RFP signal change was 2.34%.

On to `COc1ccc2oc(C(=O)NCC(Cc3ccccc3)N(C)C)c(C)c2c1` (stereo unspecified), for which the GFP signal change (wild-type ribosome) is 0.609% (inactive), the OD600 change was determined as -7.21% and the RFP signal change was 3.26%.

For `COc1cccc(C#Cc2ccc([C@@H]3[C@H]4CN(C(=O)Cc5ccccc5)CC(=O)N4[C@H]3CO)cc2)c1`, the GFP signal change (wild-type ribosome) was -5.04% (inactive), the OD600 change came out at -9.42% and the RFP signal change is 27.5%.

For the compound `COc1ccc2c3c(n(C)c2c1)[C@H](CO)N(C(=O)Cc1ccccc1)CC31CCN(C)CC1`, the GFP signal change (wild-type ribosome) is 4.41% (inactive), the OD600 change was 5.73% and the RFP signal change was -1.31%.

Consider `C[C@H](NC(=O)C[C@@H]1C[C@@H]2c3cc(NS(=O)(=O)c4ccc(F)cc4)ccc3O[C@@H]2[C@@H](CO)O1)c1ccccc1`, for which the GFP signal change (wild-type ribosome) is -27.2% (active), the OD600 change was -16.8% and the RFP signal change is 2.38%.

Consider `CO[C@H]1CC[C@@H]2CCOc3c(C#N)cccc3C(=O)N(C)C[C@H](C)C(=O)N(C)C[C@H]1O2`, for which the GFP signal change (wild-type ribosome) was 3.92% (inactive), the OD600 change is -1.31% and the RFP signal change is -1.65%.

On to `COc1ccc(CN(C)C[C@@H]2OCCCC[C@H](C)Oc3ccc(NS(=O)(=O)c4cccs4)cc3C(=O)N([C@H](C)CO)C[C@@H]2C)cc1`, for which the GFP signal change (wild-type ribosome) is 1.91% (inactive), the OD600 change is -7.75% and the RFP signal change turned out to be 1.8%.

For the compound `COc1ccc(S(=O)(=O)Nc2ccc3c(c2)CC(=O)N([C@H](C)CO)C[C@H](C)[C@@H](CN(C)C)O3)cc1`, the GFP signal change (wild-type ribosome) is 2.15% (inactive), the OD600 change is 13.2% and the RFP signal change was -1.01%.

Turning to `Cn1nc(-c2ccccc2)c2cc([N+](=O)[O-])ccc21`, the GFP signal change (wild-type ribosome) is 0.085% (inactive), the OD600 change was 1.86% and the RFP signal change is -0.696%.

`CCN(CC)S(=O)(=O)c1ccc(N2CCCC2)c(NC(=O)c2ccc([N+](=O)[O-])o2)c1`: the GFP signal change (wild-type ribosome) is -27.2% (active), the OD600 change is 5.04% and the RFP signal change is 9.95%.

As to `CCOc1ccc(C2C3=C(CCCC3=O)N(CC(=O)O)C3=C2C(=O)CCC3)cc1`, the GFP signal change (wild-type ribosome) is 17.4% (inactive), the OD600 change was determined as 6.44% and the RFP signal change is -0.227%.

Take `O=C(Nc1ccccc1N1CCN(C(=O)c2ccccc2)CC1)c1ccco1`: the GFP signal change (wild-type ribosome) was -8.24% (inactive), the OD600 change is -9.77% and the RFP signal change was -0.948%.

As to `CC=Cc1ccc2n(c1=O)C[C@@H]1[C@@H](CO)[C@H](C(=O)N(C)C)N(CC3CCOCC3)[C@H]21` (mixture of isomers), the GFP signal change (wild-type ribosome) is 2.33% (inactive), the OD600 change came out at -5.67% and the RFP signal change is 0.865%.

For `CCN(CC)S(=O)(=O)c1ccc(N2CCOCC2)c(NC(=O)c2ccc(=O)n(C)n2)c1`, the GFP signal change (wild-type ribosome) was 18.6% (inactive), the OD600 change is 11.8% and the RFP signal change stood at -3.6%.

On to `Cc1ccc(S(=O)(=O)Nc2ccc3c(c2)C(=O)N([C@@H](C)CO)C[C@H](C)[C@@H](CN(C)S(=O)(=O)c2ccc(C)cc2)O3)cc1`, for which the GFP signal change (wild-type ribosome) is 0.928% (inactive), the OD600 change was 0.52% and the RFP signal change came to 1.47%.

Regarding `O=C(C[C@@H]1CC[C@@H](NC(=O)C2CCOCC2)[C@H](CO)O1)Nc1ccc(-c2ccccc2)cc1`, the GFP signal change (wild-type ribosome) is -6.86% (inactive), the OD600 change was -2.81% and the RFP signal change came to -1.67%.

Consider `Cc1noc(C)c1NC(=O)Nc1ccc2c(c1)C(=O)N([C@H](C)CO)C[C@@H](C)[C@H](CN(C)Cc1ccncc1)O2`, for which the GFP signal change (wild-type ribosome) was 0.165% (inactive), the OD600 change came out at 5.53% and the RFP signal change worked out at -0.035%.

Take `Cn1nc(-c2ccc(Cl)cc2)c2cc(C(=O)NCc3ccco3)sc21`: the GFP signal change (wild-type ribosome) is -29.9% (inactive), the OD600 change was -25.9% and the RFP signal change amounted to -16.6%.

With `Cc1ccccc1-n1nnnc1SCCCC(=O)c1ccc(F)cc1`, the GFP signal change (wild-type ribosome) was -23.1% (active), the OD600 change was -14.2% and the RFP signal change was -2.44%.

Consider `Cc1coc2cc3oc(=O)c(CCC(=O)O)c(C)c3cc12`, for which the GFP signal change (wild-type ribosome) was -8.99% (inactive), the OD600 change is -10.5% and the RFP signal change was 3.81%.

Consider `COc1cccc(NC(=O)C2CCCN(c3ncnc4c3nc3n4CCCCC3)C2)c1` (stereo unspecified), for which the GFP signal change (wild-type ribosome) was -27.7% (inactive), the OD600 change was -29.9% and the RFP signal change was -2.84%.

As to `COc1cccc(Cn2cc(/C=N/NC(=O)c3cc(O)cc(O)c3)c3ccccc32)c1`, the GFP signal change (wild-type ribosome) was -27.3% (active), the OD600 change is -17.9% and the RFP signal change is 2.51%.

Take `CCn1c(NC(=O)c2nn(C)cc2Br)nc2ccccc21`: the GFP signal change (wild-type ribosome) is -17.8% (active), the OD600 change was -7.54% and the RFP signal change stood at 6.47%.

For the compound `CCC(=O)N1CC(=O)N2[C@@H](CO)[C@H](c3ccc(C#CC4CCCC4)cc3)[C@@H]2C1`, the GFP signal change (wild-type ribosome) was 1.66% (inactive), the OD600 change is -3.78% and the RFP signal change is -1.59%.

On to `COc1cccc(OC)c1C(=O)NC(=S)NCc1ccco1`, for which the GFP signal change (wild-type ribosome) is 10.3% (inactive), the OD600 change worked out at 5.07% and the RFP signal change amounted to -0.715%.

For the compound `O=C(NCc1ccc2c(c1)OCO2)c1c(O)nc2sccn2c1=O`, the GFP signal change (wild-type ribosome) is 9.79% (inactive), the OD600 change was 1.77% and the RFP signal change was 0.304%.

As for `Cc1ccc(S(=O)(=O)N2CC(O)C[C@H]2C(=O)OCC(=O)Nc2ccc(N3CCOCC3)cc2)cc1C` (stereo partly specified), the GFP signal change (wild-type ribosome) was 4.3% (inactive), the OD600 change came to 7.03% and the RFP signal change stood at 2.94%.

With `O=C(O)c1ccc(N/N=C/c2cn(-c3ccccc3)nc2-c2cccs2)cc1`, the GFP signal change (wild-type ribosome) was -27.8% (active), the OD600 change was -18.5% and the RFP signal change was -5.29%.
